# Reference: PubChem BioAssay (NCI)
# About 83,000 compounds went through this panel and 20% of them were active in at least one assay; those are over-represented in the sample as a whole.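 Treatment: one concentration, 48 hours, 96-well format. Scoring: percent growth, with anything below 10 considered active.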 A number with no mark means an inactive call. Active and inactive are the calls of the source.
# Assays:
# Experiment in all cases: NCI-60 one-dose screen, 48 h (100 = growth as untreated, 0 = no growth, -100 = all killed)
# Conditions in all cases: 10 µM unless noted
# DU-145 prostate = test system: DU-145 prostate
# K-562 leukemia = test system: K-562 leukemia
# MALME-3M melanoma = test system: MALME-3M melanoma
# MDA-MB-231 breast = test system: MDA-MB-231 breast
# RXF 393 renal = test system: RXF 393 renal
# SF-268 CNS = test system: SF-268 CNS
# SF-295 CNS = test system: SF-295 CNS
# SF-539 CNS = test system: SF-539 CNS
# UACC-257 melanoma = test system: UACC-257 melanoma
# M14 melanoma = test system: M14 melanoma
# HCT-15 colon = test system: HCT-15 colon
# HT29 colon = test system: HT29 colon
# SNB-75 CNS = test system: SNB-75 CNS
# SNB-19 CNS = test system: SNB-19 CNS
# U251 CNS = test system: U251 CNS
# PC-3 prostate = test system: PC-3 prostate
# SK-MEL-5 melanoma = test system: SK-MEL-5 melanoma
# UACC-62 melanoma = test system: UACC-62 melanoma
# LOX IMVI melanoma = test system: LOX IMVI melanoma
# SK-MEL-28 melanoma = test system: SK-MEL-28 melanoma
Compound,growth (DU-145 prostate),growth (K-562 leukemia),growth (MALME-3M melanoma),growth (MDA-MB-231 breast),growth (RXF 393 renal),growth (SF-268 CNS),growth (SF-295 CNS),growth (SF-539 CNS),growth (UACC-257 melanoma),growth (M14 melanoma),growth (HCT-15 colon),growth (HT29 colon),growth (SNB-75 CNS),growth (SNB-19 CNS),growth (U251 CNS),growth (PC-3 prostate),growth (SK-MEL-5 melanoma),growth (UACC-62 melanoma),growth (LOX IMVI melanoma),growth (SK-MEL-28 melanoma)
CC(=O)c1cnc2ccc(-c3cc(Cl)c(O)c(Cl)c3)nc2c1NC1CCC(CN(C)C)CC1 (stereo not given),-5.67% [2.5 µM] (active),6.35% [2.5 µM] (active),-75.7% [2.5 µM] (active),-7.07% [2.5 µM] (active),-75.1% [2.5 µM] (active),-24.1% [2.5 µM] (active),-19.2% [2.5 µM] (active),-89% [2.5 µM] (active),-26.4% [2.5 µM] (active),-58.4% [2.5 µM] (active),0.375% [2.5 µM] (active),0.58% [2.5 µM] (active),-96.9% [2.5 µM] (active),5.41% [2.5 µM] (active),-26.6% [2.5 µM] (active),-12% [2.5 µM] (active),-86.5% [2.5 µM] (active),-70.9% [2.5 µM] (active),-61.2% [2.5 µM] (active),-39.8% [2.5 µM] (active)
Cc1ccc(N)cc1CN1C(=O)c2ccccc2C1=O,105%,105%,101%,106%,102%,121%,118%,107%,100%,96.9%,101%,85.5%,87%,102%,102%,90.1%,103%,103%,101%,110%
FC(F)c1nc2ccccc2n1-c1nc(N2CCOCC2)nc(N2CCOCC2)n1,6.49% (active),13.1%,-26.7% (active),15.7%,-44.5% (active),2.79% (active),-44.6% (active),-45.3% (active),-27.3% (active),3% (active),9.28% (active),2.81% (active),-48% (active),10.5%,4.05% (active),7.59% (active),-41.8% (active),-50% (active),-17.9% (active),-31% (active)
CN1CCN(CCCOc2cccc3nc(Nc4ccc(Cl)c(C(F)(F)F)c4)ccc23)CC1,4.82% (active),-41.3% (active),34.1%,-44.5% (active),14.7%,28.3%,-11% (active),7.03% (active),59.3%,-54.6% (active),-49.6% (active),-58.9% (active),-3.73% (active),20.8%,-22.7% (active),14.6%,41.5%,-29% (active),-95% (active),-45.2% (active)
COc1cc(NC2CCC(=O)N2c2ccc(Cl)cc2Cl)cc(OC)c1OC (stereo not given),103%,106%,93.3%,111%,120%,98.7%,101%,101%,99.1%,94.9%,108%,107%,86.5%,101%,97.7%,95.9%,103%,104%,96.6%,104%
Cn1ccnc1C(=O)/C=C/c1ccc(CC(=O)Nc2ccc(S(F)(F)(F)(F)F)cc2)cc1,8.82% (active),0.513% (active),51.4%,-2.8% (active),-70.6% (active),7.07% (active),-6.63% (active),-84.7% (active),54.6%,-27.4% (active),1.2% (active),-36% (active),3.35% (active),-39.9% (active),-93.3% (active),-32.7% (active),33.2%,-2.41% (active),-78.7% (active),38.2%
C/C(=N\NC(=O)Cn1c(-c2ccc(S(C)(=O)=O)cc2)nc2ccccc21)c1ccc(Cl)cc1,112%,80.7%,102%,90.2%,92.2%,91.3%,90%,106%,88.8%,94%,87.8%,98.3%,81.1%,93.4%,89.7%,52.2%,91.7%,84.7%,100%,113%
Cc1nn(-c2ccccc2)c2c1N=c1s/c(=C\c3cn(-c4ccccc4)nc3-c3ccc(Cl)cc3)c(=O)n1C(C)N2 (stereo not given),59.7%,119%,124%,78.5%,114%,91%,116%,85.6%,111%,107%,85.8%,94.3%,86.4%,98.9%,85.2%,82.4%,85%,106%,87.6%,118%
COc1cc(Nc2c(C#N)cnc3cc(OCCCN4CCN(C)CC4)c(OC)cc23)c(Cl)cc1Cl,46%,22.7%,1.06% (active),62.3%,59%,70.5%,83.7%,94.4%,-8.01% (active),13%,57.5%,10.3%,87.6%,70.4%,65%,84.7%,62.5%,9.83% (active),33.1%,19.3%
Cc1cc(C(O)CN(C)C)cc2c1ccc1cc(C(C)C)ccc12 (stereo not given),55.7%,-20.2% (active),-77.3% (active),-35.1% (active),-47.8% (active),62.2%,-66.1% (active),71.5%,-74.4% (active),-100% (active),-38.7% (active),-65.1% (active),-63.5% (active),59%,-48.8% (active),48.6%,-93.1% (active),-81.2% (active),-100% (active),-100% (active)
CNC(=O)c1ccc(Nc2ncc(C(F)(F)F)c(NCc3nccnc3N(C)S(C)(=O)=O)n2)cc1,7.63% (active),10.6%,-1.87% (active),3.13% (active),-51.1% (active),2.86% (active),5.63% (active),-42.7% (active),-21.5% (active),8.04% (active),1.88% (active),-11.9% (active),-44.7% (active),7.45% (active),1.49% (active),10.5%,-49.5% (active),-70% (active),0.319% (active),1.14% (active)
Cc1ccc(F)c(NC(=O)Nc2ccc(-c3cccc4[nH]nc(N)c34)cc2)c1,27.5%,7.81% (active),-4.64% (active),9.7% (active),-20.1% (active),30%,42.8%,3.67% (active),16%,28.3%,7.06% (active),2.74% (active),29.8%,27.2%,12.9%,30.8%,34.6%,37.1%,-8.35% (active),36.1%
Cc1ccc(NC(=O)c2ccc(CN3CCN(C)CC3)cc2)cc1Nc1nc(-c2cccnc2)cs1,76.5%,3.08% (active),-9.2% (active),33.8%,32.9%,70.8%,3.18% (active),-81.5% (active),17%,35.5%,16.1%,6.04% (active),64.8%,46.3%,6.69% (active),35.9%,-0.29% (active),58.4%,-27.3% (active),-10.3% (active)
Cc1cc(C(=O)NOCCO)c(Nc2ccc(I)cc2F)n(C)c1=O,69.8%,34.2%,-4.71% (active),40.7%,27.3%,78.9%,84%,60.8%,-19.6% (active),7.71% (active),67.5%,7.17% (active),83.8%,57.9%,51.8%,106%,50.4%,-1.84% (active),26.3%,1.47% (active)
Cn1cc(-c2cnn3c(N)c(Br)c([C@@H]4CCCNC4)nc23)cn1,37.1%,17.9%,50.4%,35.3%,-2.46% (active),60.1%,24.1%,22.6%,70.7%,33.4%,60.6%,23%,20.5%,52.1%,61%,42.8%,28.6%,63.7%,22%,72.5%
Cc1cc(C(=O)Nc2cc(Oc3ccc4nc(NC(=O)C5CC5)cn4n3)ccc2C)n(C)n1,54.3%,7.79% (active),-5.45% (active),21.9%,-15.1% (active),40.9%,52.5%,3.9% (active),-29% (active),-8.27% (active),44.1%,4.61% (active),7.99% (active),33.5%,13.3%,49.8%,23.6%,-16.9% (active),-20.1% (active),0.461% (active)
